# Source: PubChem BioAssay (NCATS)
# Results filed as inconclusive are left out. Calls of active or inactive are those of the source. Calls come from the whole dose curve; as a rule, active = well fitted inhibition curve with a large enough effect; inconclusive = small, poorly fitted or top-dose-only effect; inactive = flat fitted curve, though single readings scatter.
# Target: Calcium and integrin-binding protein 1 (Homo sapiens) (UniProt Q99828)
# Assay: Primary qHTS for Identification of Calcium Integrin Binding Protein 1 (CIB1) Competitor (AID 1508620); note: top concentration of the series differs between compounds
# Conditions: CIB1-GST / FITC-alphaIIb peptide fluorescence polarization; series mostly up to 57.7 µM; activity change, negative = inhibition: at the top concentration
# Outline: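 Fluorescence polarization competition: GST-tagged CIB1 (1 uM final) preincubated with compound 15 min at room temperature, then FITC-labelled alphaIIb peptide (100 nM final) added. After 15 min at room temperature, polarization read at Ex 480/Em 540.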
# % is set by controls: 0 for no effect and ±100 for the full control effect.
# Calcium and integrin-binding protein 1 (Homo sapiens), sequence (Q99828 whole entry, looked up): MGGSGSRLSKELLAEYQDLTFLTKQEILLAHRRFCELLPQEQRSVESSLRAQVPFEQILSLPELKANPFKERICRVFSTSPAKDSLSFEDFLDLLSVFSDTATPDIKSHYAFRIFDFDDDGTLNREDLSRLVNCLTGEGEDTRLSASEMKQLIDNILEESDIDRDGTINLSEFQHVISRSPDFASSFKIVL
SMILES,outcome,"activity change, negative = inhibition"
CCc1cc(Nc2nccc(-c3c(-c4ccc(OC)c(C(=O)Nc5c(F)cccc5F)c4)nc4ccccn34)n2)c(OC)cc1N1CCC(N2CCN(S(C)(=O)=O)CC2)CC1,inactive,–
CC1(C)CNc2cc(NC(=O)c3cccnc3NCc3ccncc3)ccc21,inactive,–
Cc1c(C)c2c(c(C)c1O)CCC(C)(COc1ccc(CC3SC(=O)NC3=O)cc1)O2 (stereo unspecified),inactive,–
CNC(=O)c1ccc(N2C(=S)N(c3ccc(C#N)c(C(F)(F)F)c3)C(=O)C2(C)C)cc1F,–,1.23% (inactive)
C[C@@H]1CN(Cc2ccc(F)cc2)[C@@H](C)CN1C(=O)c1cc2c(C(=O)C(=O)N(C)C)cn(C)c2cc1Cl,inactive,–
O=C(NOC[C@H](O)CO)c1ccc(F)c(F)c1Nc1ccc(I)cc1F,inactive,–
Nc1cccc(S(=O)(=O)N2CCCN(S(=O)(=O)c3ccc4c(c3)OCCO4)CC2)c1,–,-2.63% (inactive)
O=C(O)[C@@H](c1ccc(OCc2ccc3ccccc3n2)cc1)C1CCCC1,–,-9.3% (inactive)
NC(=O)C1CCCc2c1[nH]c1ccc(Cl)cc21 (stereo unspecified),–,-0.14% (inactive)
CCn1c(-c2nonc2N)nc2cnc(Oc3cccc(NC(=O)c4ccc(OCCN5CCOCC5)cc4)c3)cc21,–,-2.22% (inactive)
Cc1cc(-c2ccc(CC(=O)Nc3ccc(-c4cccnc4)cc3)cc2)ccn1,–,5.7% (inactive)
Nc1nccc(-c2ccc3noc(-c4ccc(Cl)cc4)c3c2)n1,–,1.69% (inactive)
CCOc1cc(C=C2C(=O)N(c3ccccc3)N=C2C)cc(Cl)c1OCC(=O)OC,–,-19.1% (inactive)
Cc1csc(NC(=O)c2sc3nc4c(c(C(F)(F)F)c3c2N)CCC4)n1,inactive,–
NC(=O)c1ccc(-c2nc(-c3ccc4c(c3)OCCO4)c(-c3ccccn3)[nH]2)cc1,–,-12.1% (inactive)
Cc1cc([C@@H](C)Nc2ccccc2C(=O)O)c2nc(N3CCOCC3)cc(=O)n2c1,–,-7.33% [at 114 µM] (inactive)
COc1cc(F)c(F)c(Nc2ccc(I)cc2F)c1NS(=O)(=O)C1(C[C@H](O)CO)CC1,inactive,–
C[C@]1(c2nc3c(C(N)=O)cccc3[nH]2)CCCN1,–,4.16% (inactive)

SMILES,outcome,"activity change, negative = inhibition"
CCCS(=O)(=O)Nc1ccc(F)c(C(=O)c2c[nH]c3ncc(-c4ccc(Cl)cc4)cc23)c1F,inactive,–
COc1ccc(-c2ccc3c(N4CCOC[C@H]4C)nc(N4CCOC[C@H]4C)nc3n2)cc1CO,–,-1.08% (inactive)
CC(C=CC1=C(C)CCCC1(C)C)=CC=CC(C)=CC(=O)O,inactive,–
Cc1ccnc(NS(=O)(=O)c2ccc(NC(=O)Nc3ccc(S(=O)(=O)Nc4nccc(C)n4)cc3)cc2)n1,inactive,–
CC(C)(C)OC(=O)CN(Cc1ccc(Cl)cc1)Cc1ccc([N+](=O)[O-])s1,–,-1.54% (inactive)
Cc1ccccc1C(C(=O)NC1CCCC1)N(C(=O)Cn1cnc2ccccc21)c1cccc(F)c1 (stereo unspecified),–,-7.81% (inactive)
Cc1cc2c(F)c(Oc3ncnn4cc(OC[C@@H](C)O)c(C)c34)ccc2[nH]1,–,-4.54% (inactive)
Nc1nc2[nH]cc(CCc3ccc(C(=O)N[C@@H](CCC(=O)O)C(=O)O)cc3)c2c(=O)[nH]1,–,-4.1% (inactive)
NC(=O)c1ccc(I)c([N+](=O)[O-])c1,–,2.55% (inactive)
COCC(=O)NCC=Cc1ccc2ncnc(Nc3ccc(Oc4ccc(C)nc4)c(C)c3)c2c1,–,0.999% (inactive)
COc1c(Cl)cc2c([nH]c3cnccc32)c1NC(=O)c1cccnc1C,inactive,–
CCn1c(-c2nonc2N)nc2c(C#CC(C)(C)O)ncc(OC[C@H]3CCCNC3)c21,–,-1.31% (inactive)
CN[C@@H](C)C(=O)N[C@H]1CCCC[C@H]2CC[C@@H](C(=O)N[C@@H](c3ccccc3)c3cn(CCCCc4ccc(CCCCn5cc([C@@H](NC(=O)[C@@H]6CC[C@@H]7CCCC[C@H](NC(=O)[C@H](C)NC)C(=O)N76)c6ccccc6)nn5)cc4)nn3)N2C1=O,–,3.11% (inactive)
CCCS(=O)(=O)Nc1ccc(F)c(C(=O)c2c[nH]c3ncc(Cl)cc23)c1F,inactive,–
COc1ccc(CC2=NN3C([C@@H](CCc4ccccc4)[C@@H](C)O)=NC(C)C3C(=O)N2)cc1OC (stereo partly specified),–,-1.15% (inactive)
O=C(Nc1ccc(F)c(C(F)(F)F)c1)Nc1nnc(-c2ccncc2)s1,inactive,–
CCOc1cc(N2CCC(O)CC2)ccc1Nc1ncc2c(n1)N(C)c1ccccc1C(=O)N2C,–,-12.1% (inactive)
Cc1cc(SCc2sc(-c3ccc(C(F)(F)F)cc3)nc2C)ccc1OCC(=O)O,inactive,–
